In PubChem BioAssay (NCATS):

experiment: qHTS profiling of the MIPE4 collection as inhibitors of Plasmodium falciparum (3D7) proliferation (AID 743344);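 further: scaled between DMSO vehicle wells and 0.29 µM artemisinin as full inhibition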; settings: P. falciparum 3D7 in erythrocytes, SYBR Green DNA fluorescence, 72 h; at 28.5 µM
From the text: Plasmodium falciparum is a virulent malarial parasite that kills 1-2 million people worldwide each year. Transmitted by mosquitoes, the sporozoite form of the parasite enters the blood stream to infect hepatocytes, where they become merozoites that infect red blood cells (erythrocytes). Within erythrocytes, merozoites begin a […] cycle of growth and division, after which the parasite is released to infect new red blood cells. Gametocytes, which form within erythrocytes as well, circulate in the bloodstream and are ingested by the mosquito, thereby completing the life cycle. To profile malarial isolates for differential chemical responses and to identify inhibitors of malarial growth, an assay that measures P. falciparum growth and replication within erythrocytes was employed. This assay uses a DNA binding fluorescent dye (SYBR Green) to detect parasite DNA following cell lysis. Because mature erythrocytes lack DNA, only Plasmodium-derived DNA is detected.
The SYBR Green viability assay was adapted from a method described previously (Plouffe et al., 2008). For screening 3 ul culture medium was dispensed into 1536 well black clear bottom plates (Aurora Biotechnologies) using a Multidrop Combi (Thermo Fisher Scientific Inc.), 23 nL compounds in DMSO were added by a pin tool (Kalypsys), and 5 ul of erythrocytes infected with P. falciparum (0.3% parasitemia, 2.5% hematocrit final concentration) were added. The plates were incubated at 37 C in a humidified incubator in 5% CO2 for 72 h, and 2 ul lysis buffer (20 mM Tris HCl, 10 mM EDTA, 0.16% saponin, 1.6% triton X, 10X SYBR Green I supplied as 10,000X […] by Invitrogen) was added to each well. The plates were mixed for 25 sec with gentle shaking and incubated overnight at room temperature in the dark. The following morning, fluorescence intensity at 485(14) nm excitation and 535(25) nm emission wavelengths was measured on an EnVision (Perkin Elmer) plate reader. Plate reads were normalized relative to the control inhibitor (0.29 uM artemisinin) and vehicle (DMSO) wells present on each plate and then corrected by an algorithm using vehicle-only control plates at the beginning and end of the compound plate stack.

SMILES | parasite growth, % of DMSO control
C[C@](O)(COc1ccc(C#N)cc1)C(=O)Nc1ccc(C#N)c(C(F)(F)F)c1 | 6.31%
CCCCCC[C@H]1C(=O)O[C@H](C)[C@H](NC(=O)c2cccc(NC=O)c2O)C(=O)O[C@@H](C)[C@@H]1OC(=O)CC(C)C | 12%
CC(=CCCC1=CCC(C2=CC(=O)OC2O)OC1O)CCC1=C(C)CCCC1(C)C (stereo not given) | 15.8%
Cc1c(C(=O)c2cccc3ccccc23)c2cccc3c2n1[C@H](CN1CCOCC1)CO3 | 15.4%
CC(=Cc1csc(C)n1)[C@@H]1C[C@H]2O[C@@H]2CCC[C@H](C)[C@@H](O)[C@@H](C)C(=O)C(C)(C)[C@@H](O)CC(=O)O1 | 14.6%
CC(=Cc1csc(C)n1)[C@@H]1C[C@H]2O[C@]2(C)CCC[C@H](C)[C@@H](O)[C@@H](C)C(=O)C(C)(C)[C@@H](O)CC(=O)O1 | 15.3%
NC1=NC(=O)N2CC12 (stereo not given) | 49.2%
C1=C2CCCN[C@H]2[C@@H]2C[C@H]1[C@@H]1CCCCN1C2 | 71.7%
C[C@]12CC[C@@H]3[C@@H](CCC4=CC(=O)CC[C@@H]43)[C@@H]1CC[C@@H]2OC(=O)CCc1ccccc1 | 65.4%
CN1[C@H]2CC(O)C[C@H]1[C@H]1O[C@H]12 (stereo not given in full) | 11.1%
c1cc2c(cc1[C@H]1OC[C@H]3[C@H]1CO[C@H]3c1ccc3c(c1)OCO3)OCO2 | 104%
COc1ccc(C(=O)c2c(C)n(CCN3CCOCC3)c3cc(I)ccc23)cc1 | 44.6%
O=c1[nH]c2ccc(Cl)cc2c(N[C@@H]2CN3CCC2CC3)c1-c1nc2ccccc2[nH]1 | 5.05%
N#C[C@H](O[C@@H]1O[C@H](CO[C@@H]2O[C@H](CO)[C@H](O)[C@H](O)[C@H]2O)[C@H](O)[C@H](O)[C@H]1O)c1ccccc1 | 61.2%
COc1ccc2c(c[n+](C)c3c4cc5c(cc4ccc23)OCO5)c1OC | 71.2%
CC(=O)N(C)c1cccc(-c2ccnc3c(C(=O)c4cccs4)cnn23)c1 | 44.9%
O=S(=O)(CC1CS1)c1ccc(Oc2ccccc2)cc1 (stereo not given) | 94.4%
C=C[C@@H]1CN2CCC1C[C@@H]2[C@@H](O)c1ccnc2ccccc12 (stereo not given in full) | 15.2%
COC1=CC(C)=C[C@@H](C)[C@@H](O)[C@@H](C)CC(C)=CC=C[C@H](OC)[C@H]([C@@H](C)[C@@H](O)[C@H](C)[C@@]2(O)C[C@@H](O)[C@H](C)[C@@H](C(C)C)O2)OC1=O | 6.56%
CCNC(=O)C[C@@H]1N=C(c2ccc(Cl)cc2)c2cc(OC)ccc2-n2c(C)nnc21 | 76.4%

SMILES | parasite growth, % of DMSO control
COc1cc2cc(c1Cl)N(C)C(=O)C[C@H](OC(=O)C(C)C)[C@]1(C)O[C@H]1[C@H](C)[C@@H]1C[C@@](O)(NC(=O)O1)[C@H](OC)C=CC=C(C)C2 | 14%
CC(C)N[C@@H]1CCn2c(=O)[nH]c3cccc(c32)[C@@H]1O | 93.3%
C[C@]12Cc3cn[nH]c3C[C@@H]1CC[C@@H]1[C@H]2CC[C@@]2(C)[C@H]1CC[C@]2(C)O | 52.2%
CCCC[N+]1(C)[C@H]2CC(OC(=O)[C@H](CO)c3ccccc3)C[C@H]1[C@H]1O[C@H]12 (stereo not given in full) | 98.9%
c1ccc(CCCN2CCN(CCOC(c3ccccc3)c3ccccc3)CC2)cc1 | 9.93%
C[C@@H]1CC[C@@]2(OC1)O[C@H]1C[C@H]3[C@@H]4CC=C5C[C@@H](O[C@@H]6O[C@H](CO)[C@@H](O[C@@H]7O[C@@H](C)[C@H](O)[C@@H](O)[C@@H]7O)[C@H](O)[C@@H]6O[C@@H]6O[C@@H](C)[C@H](O)[C@@H](O)[C@@H]6O)CC[C@]5(C)[C@@H]4CC[C@]3(C)[C@@H]1[C@H]2C | 57.2%
CN(C)[C@@H]1C(=O)C(C(N)=O)=C(O)[C@@]2(O)C(=O)C3=C(O)c4c(O)cccc4[C@@](C)(O)[C@H]3[C@H](O)[C@@H]12 | 29.4%
CC[C@@]1(O)C(=O)OCc2c1cc1n(c2=O)Cc2cc3ccccc3nc2-1 | 15.1%
CC(C)(C)c1cc(C=C(C#N)C#N)cc(Br)c1O | 34.5%
CC(C)[C@H]1C(=O)N[C@H](CO)Cc2c[nH]c3cccc(c23)N1C | 87.1%
N=c1c2c(-c3ccccc3)c(-c3ccccc3)n(Cc3ccccc3)c2ncn1C1CCC(O)CC1 (stereo not given) | 10.7%
c1ccc2c(CN3CCNCC3)cccc2c1 | 85.3%
O=c1cccc2n1CC1CNC[C@H]2C1 | 71.3%
C[C@@]12OC(=O)[C@]1([C@@H](O)[C@@H]1C=CCCC1)NC(=O)[C@H]2CCCl | 4.78%
COC[C@H]1OC(=O)c2coc3c2[C@@]1(C)C1=C(C3=O)[C@@H]2CC[C@H](O)[C@@]2(C)C[C@@H]1OC(C)=O | 93.1%
CCN(CC)C(=O)c1ccc(C2=CC3(CCNCC3)Oc3cccc(O)c32)cc1 | 21.1%
CN(C)NC(=O)CCC(=O)O | 91.1%
O=C(NCC1CCOCC1)c1cnc(Nc2ccc(Cl)cc2Cl)nc1C(F)(F)F | 52.4%
O=C(O)CNC(=O)c1c(O)c2ccccc2n(Cc2ccccc2)c1=O | 88%
C=C1C[C@H]2[C@H]3CCC(=O)[C@@]3(C)CC[C@@H]2[C@@]2(C)C=CC(=O)C=C12 | 51.5%
